Screen size: about 5,500 compounds; about 2,000 (36%) were called active. About 18% were inconclusive and are not listed. No stated cut-off is given here; in the data, active means normalized growth mostly below about 0.91 (no sharp cut-off); inconclusive means no clear call, values can overlap the other calls; inactive means mostly above about 0.92. The list shows a part of the results.
Experiment: chemical genetic growth profiling, strain panel (AID 1159580);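 further: tested at 20 µM; growth read once vehicle control cultures reached saturation at 30 °C; 1 = growth at the plate median or of vehicle wells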
Conditions: growth OD
[1] = S. cerevisiae deletion strains, locus YAL013W, strain DEP1, stronger effect = lower value
[2] = S. cerevisiae deletion strains, locus YCL061C, strain MRC1, stronger effect = lower value
[3] = S. cerevisiae deletion strains, locus YGR078C, strain PAC10, stronger effect = lower value
[4] = S. cerevisiae deletion strains, locus YHR030C, strain SLT2, stronger effect = lower value
[5] = S. cerevisiae deletion strains, locus YMR263W, strain SAP30, stronger effect = lower value
[6] = S. cerevisiae deletion strains, locus YNL153C, strain GIM3, stronger effect = lower value
[7] = S. cerevisiae deletion strains, locus YNL322C, strain KRE1, stronger effect = lower value
[8] = S. cerevisiae deletion strains, locus YAL040C, strain CLN3, stronger effect = lower value
[9] = S. cerevisiae deletion strains, locus YER002W, strain NOP16, stronger effect = lower value
[10] = S. cerevisiae deletion strains, locus YNL175C, strain NOP13, stronger effect = lower value
[11] = S. cerevisiae deletion strains, locus YNL197C, strain WHI3, stronger effect = lower value
[12] = S. cerevisiae deletion strains, locus YNL224C, strain SQS1, stronger effect = lower value
[13] = S. cerevisiae deletion strains, locus YOR083W, strain WHI5 (second series), stronger effect = lower value

Measured: normalized growth

O=C1c2ccccc2C(=O)C1(c1ccccc1)[N+](=O)[O-]
active: [1] 0.848 | S. cerevisiae deletion strains, locus YBR229C, strain ROT2, stronger effect = lower value 0.78 | [2] 0.818 | S. cerevisiae deletion strains, locus YDL101C, strain DUN1, stronger effect = lower value 0.776 | S. cerevisiae deletion strains, locus YDL134C, strain PPH21, stronger effect = lower value 0.897 | [3] 0.664 | [4] 0.587 | S. cerevisiae deletion strains, locus YHR087W, strain rtc3, stronger effect = lower value 0.811 | S. cerevisiae deletion strains, locus YJR043C, strain POL32, stronger effect = lower value 0.861 | S. cerevisiae deletion strains, locus YJR075W, strain HOC1, stronger effect = lower value 0.747 | S. cerevisiae deletion strains, locus YLR039C, strain RIC1, stronger effect = lower value 0.734 | S. cerevisiae deletion strains, locus YLR262C, strain YPT6, stronger effect = lower value 0.8 | S. cerevisiae deletion strains, locus YMR219W, strain ESC1, stronger effect = lower value 0.832 | [5] 0.813 | [6] 0.803 | S. cerevisiae deletion strains, locus YNR030W, strain Alg12, stronger effect = lower value 0.0637 | S. cerevisiae deletion strains, locus YPL055C, strain LGE1, stronger effect = lower value 0.799 | S. cerevisiae deletion strains, locus YPL241C, strain CIN2, stronger effect = lower value 0.0628
inactive: S. cerevisiae deletion strains, locus YEL061C, strain CIN8, stronger effect = lower value 0.943 | S. cerevisiae deletion strains, locus YLR058C, strain SHM2 (second series), stronger effect = lower value 1.03 | S. cerevisiae deletion strains, locus YLR085C, strain ARP6, stronger effect = lower value 0.975 | S. cerevisiae deletion strains, locus YML094W, strain GIM5, stronger effect = lower value 0.946 | S. cerevisiae deletion strains, locus YMR307W, strain GAS1, stronger effect = lower value 0.919 | S. cerevisiae deletion strains, locus YNL298W, strain CLA4 (second series), stronger effect = lower value 0.956 | [7] 1.01 | S. cerevisiae deletion strains, locus YOL006C, strain TOP1, stronger effect = lower value 0.893 | S. cerevisiae deletion strains, locus YPR135W, strain CTF4, stronger effect = lower value 0.798 | S. cerevisiae strains, strain wild type, stronger effect = lower value 0.985

O=C1NC(=O)C(c2ccccc2)(c2ccccc2)N1
inactive: [1] 1.01 | [8] 1.1 | S. cerevisiae deletion strains, locus YCL061C, strain MRC1 (second series), stronger effect = lower value 1 | S. cerevisiae deletion strains, locus YDR363W, strain ESC2, stronger effect = lower value 1.02 | [9] 0.991 | [3] 1.02 | S. cerevisiae deletion strains, locus YNL128W, strain TEP1, stronger effect = lower value 1 | [10] 0.993 | [11] 1.01 | [12] 0.975 | [7] 1.03 | [13] 1.03

CN(C)CCCC1(c2ccc(F)cc2)OCc2cc(C#N)ccc21 (centres undefined)
inactive: S. cerevisiae deletion strains, locus YAL021C, strain ccr4, stronger effect = lower value 0.999 | S. cerevisiae deletion strains, locus YAL026C, strain drs2, stronger effect = lower value 0.995 | S. cerevisiae deletion strains, locus YAL030W, strain snc1, stronger effect = lower value 0.987 | [8] 0.984 | S. cerevisiae deletion strains, locus YBL061C, strain skt5, stronger effect = lower value 0.991 | S. cerevisiae deletion strains, locus YBR009C, strain hhf1, stronger effect = lower value 0.979 | S. cerevisiae deletion strains, locus YBR023C, strain chs3, stronger effect = lower value 0.987 | S. cerevisiae deletion strains, locus YBR171W, strain sec66, stronger effect = lower value 0.983 | S. cerevisiae deletion strains, locus YBR231C, strain swc5, stronger effect = lower value 0.981 | S. cerevisiae deletion strains, locus YBR279W, strain paf1, stronger effect = lower value 0.979 | S. cerevisiae deletion strains, locus YCL011C, strain gbp2, stronger effect = lower value 0.99 | S. cerevisiae deletion strains, locus YCL016C, strain dcc1, stronger effect = lower value 0.997 | [2] 0.987 | S. cerevisiae deletion strains, locus YCL069W, strain vba3, stronger effect = lower value 0.992 | S. cerevisiae deletion strains, locus YCR088W, strain abp1, stronger effect = lower value 0.983 | S. cerevisiae deletion strains, locus YDL005C, strain med2, stronger effect = lower value 0.985 | S. cerevisiae deletion strains, locus YDL040C, strain nat1, stronger effect = lower value 0.985 | S. cerevisiae deletion strains, locus YDR001C, strain nth1, stronger effect = lower value 0.981 | S. cerevisiae deletion strains, locus YDR069C, strain doa4, stronger effect = lower value 0.983 | S. cerevisiae deletion strains, locus YDR137W, strain rgp1, stronger effect = lower value 0.991 | S. cerevisiae deletion strains, locus YDR159W, strain sac3, stronger effect = lower value 0.985 | S. cerevisiae deletion strains, locus YDR195W, strain ref2 0.946 | S. cerevisiae deletion strains, locus YDR297W, strain sur2, stronger effect = lower value 0.993 | S. cerevisiae deletion strains, locus YDR334W, strain swr1, stronger effect = lower value 0.983 | S. cerevisiae deletion strains, locus YDR335W, strain msn5, stronger effect = lower value 0.991 | S. cerevisiae deletion strains, locus YDR392W, strain spt3, stronger effect = lower value 0.894 | S. cerevisiae deletion strains, locus YEL003W, strain gim4, stronger effect = lower value 0.987 | S. cerevisiae deletion strains, locus YEL037C, strain rad23, stronger effect = lower value 1 | S. cerevisiae deletion strains, locus YEL061C, strain CIN8 (second series), stronger effect = lower value 0.986 | [9] 0.994 | S. cerevisiae deletion strains, locus YER015W, strain faa2, stronger effect = lower value 0.985 | S. cerevisiae deletion strains, locus YER016W, strain bim1, stronger effect = lower value 0.985 | S. cerevisiae deletion strains, locus YER111C, strain swi4, stronger effect = lower value 0.983 | S. cerevisiae deletion strains, locus YER155C, strain BEM2 (second series), stronger effect = lower value 0.944 | S. cerevisiae deletion strains, locus YFR010W, strain ubp6, stronger effect = lower value 0.976 | S. cerevisiae deletion strains, locus YGL167C, strain pmr1, stronger effect = lower value 0.99 | S. cerevisiae deletion strains, locus YGL173C, strain kem1, stronger effect = lower value 0.989 | S. cerevisiae deletion strains, locus YGL227W, strain vid30, stronger effect = lower value 0.989 | S. cerevisiae deletion strains, locus YGL240W, strain doc1, stronger effect = lower value 0.97 | S. cerevisiae deletion strains, locus YGL253W, strain hxk2, stronger effect = lower value 0.993 | S. cerevisiae deletion strains, locus YGR229C, strain SMI1, stronger effect = lower value 1.01 | S. cerevisiae deletion strains, locus YHR013C, strain ard1, stronger effect = lower value 0.975 | S. cerevisiae deletion strains, locus YHR027C, strain rpn1, stronger effect = lower value 0.985 | [4] 1.02 | S. cerevisiae deletion strains, locus YHR079C, strain IRE1, stronger effect = lower value 1.03 | S. cerevisiae deletion strains, locus YHR142W, strain chs7, stronger effect = lower value 1 | S. cerevisiae deletion strains, locus YJL092W, strain hpr5, stronger effect = lower value 0.995 | S. cerevisiae deletion strains, locus YJL095W, strain BCK1 (second series), stronger effect = lower value 0.989 | S. cerevisiae deletion strains, locus YJL095W, strain BCK1, stronger effect = lower value 1.03 | S. cerevisiae deletion strains, locus YJL115W, strain asf1, stronger effect = lower value 0.985 | S. cerevisiae deletion strains, locus YJL129C, strain trk1, stronger effect = lower value 1 | S. cerevisiae deletion strains, locus YJL154C, strain vps35, stronger effect = lower value 0.989 | S. cerevisiae deletion strains, locus YJL164C, strain tpk1, stronger effect = lower value 0.987 | S. cerevisiae deletion strains, locus YJL166W, strain qcr8, stronger effect = lower value 1 | S. cerevisiae deletion strains, locus YJL187C, strain SWE1, stronger effect = lower value 0.987 | S. cerevisiae deletion strains, locus YJR066W, strain TOR1, stronger effect = lower value 0.998 | S. cerevisiae deletion strains, locus YKL160W, strain elf1, stronger effect = lower value 1 | S. cerevisiae deletion strains, locus YKR026C, strain gcn3, stronger effect = lower value 0.96 | S. cerevisiae deletion strains, locus YKR091W, strain srl3, stronger effect = lower value 0.991 | S. cerevisiae deletion strains, locus YLL001W, strain dnm1, stronger effect = lower value 0.994 | S. cerevisiae deletion strains, locus YLL026W, stronger effect = lower value 0.986 | S. cerevisiae deletion strains, locus YLL041C, strain sdh2, stronger effect = lower value 0.992 | S. cerevisiae deletion strains, locus YLR027C, strain aat2, stronger effect = lower value 0.98 | S. cerevisiae deletion strains, locus YLR113W, strain HOG1, stronger effect = lower value 1.01 | S. cerevisiae deletion strains, locus YLR221C, strain rsa3, stronger effect = lower value 1 | S. cerevisiae deletion strains, locus YLR258W, strain gsy2, stronger effect = lower value 0.98 | S. cerevisiae deletion strains, locus YLR262C, strain YPT6 (second series), stronger effect = lower value 1.05 | S. cerevisiae deletion strains, locus YLR320W, strain mms22, stronger effect = lower value 0.993 | S. cerevisiae deletion strains, locus YLR342W, strain FKS1, stronger effect = lower value 0.999 | S. cerevisiae deletion strains, locus YLR357W, strain rsc2, stronger effect = lower value 0.952 | S. cerevisiae deletion strains, locus YLR370C, strain arc18, stronger effect = lower value 0.989 | S. cerevisiae deletion strains, locus YLR384C, strain iki3, stronger effect = lower value 0.98 | S. cerevisiae deletion strains, locus YML120C, strain ndi1, stronger effect = lower value 0.978 | S. cerevisiae deletion strains, locus YMR058W, strain fet3, stronger effect = lower value 0.993 | S. cerevisiae deletion strains, locus YMR125W, strain sto1, stronger effect = lower value 0.951 | S. cerevisiae deletion strains, locus YMR129W, stronger effect = lower value 0.999 | S. cerevisiae deletion strains, locus YMR205C, strain PFK2, stronger effect = lower value 0.946 | S. cerevisiae deletion strains, locus YMR231W, strain pep5, stronger effect = lower value 0.984 | [5] 0.962 | S. cerevisiae deletion strains, locus YNL071W, strain lat1, stronger effect = lower value 0.99 | [6] 0.997 | [10] 1 | S. cerevisiae deletion strains, locus YNL183C, strain NPR1, stronger effect = lower value 1 | [11] 1 | S. cerevisiae deletion strains, locus YNL209W, strain ssb2, stronger effect = lower value 0.992 | [12] 1.02 | S. cerevisiae deletion strains, locus YNL248C, strain rpa49, stronger effect = lower value 0.99 | S. cerevisiae deletion strains, locus YNL322C, strain KRE1 (second series), stronger effect = lower value 0.986 | S. cerevisiae deletion strains, locus YNR049C, strain mso1, stronger effect = lower value 0.982 | S. cerevisiae deletion strains, locus YOR001W, strain rrp6, stronger effect = lower value 0.987 | S. cerevisiae deletion strains, locus YOR070C, strain gyp1, stronger effect = lower value 0.985 | S. cerevisiae deletion strains, locus YOR080W, strain dia2, stronger effect = lower value 0.99 | [13] 1.01 | S. cerevisiae deletion strains, locus YOR083W, strain WHI5, stronger effect = lower value 0.999 | S. cerevisiae deletion strains, locus YOR106W, strain vam3, stronger effect = lower value 1.01 | S. cerevisiae deletion strains, locus YOR231W, strain MKK1, stronger effect = lower value 1.03 | S. cerevisiae deletion strains, locus YOR265W, strain rbl2, stronger effect = lower value 0.987 | S. cerevisiae deletion strains, locus YOR270C, strain vph1, stronger effect = lower value 0.996 | S. cerevisiae deletion strains, locus YOR290C, strain snf2, stronger effect = lower value 0.985 | S. cerevisiae deletion strains, locus YPL051W, strain arl3, stronger effect = lower value 0.997 | S. cerevisiae deletion strains, locus YPL078C, strain atp4, stronger effect = lower value 1 | S. cerevisiae deletion strains, locus YPL106C, strain sse1, stronger effect = lower value 0.959 | S. cerevisiae deletion strains, locus YPL240C, strain hsp82, stronger effect = lower value 1 | S. cerevisiae deletion strains, locus YPL256C, strain CLN2, stronger effect = lower value 1.04

From PubChem BioAssay AID1159580 (chemical genetic matrix, 2015)
